Data reported in PubChem BioAssay (NCI).
About 83,000 compounds went through this panel and 20% of them were active in at least one assay; those are over-represented in the sample as a whole.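 48-hour exposure, single concentration, 96-well plates; percent growth endpoint where 0 means no net growth. Active: below 10.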 A number with no mark means an inactive call. Calls of active or inactive are those of the source.

The compounds below were run on HOP-92 NSCLC (assay: NCI-60 one-dose screen, 48 h (100 = growth as untreated, 0 = no growth, -100 = all killed)). Details: 10 µM.
Procedure: Growth inhibition of the HOP-92 human Non-Small Cell Lung tumor cell line is measured as a screen for anti-cancer activity. Cells are grown in 96 well plates and exposed to the test compound for 48 hours. Compounds are tested at a single concentration, which is 10^-5 M for most compounds. The reported endpoint is percent growth (GI% or GIPRCNT), where numbers from 0 - 100% represent growth inhibition, and numbers from -100% - 0 represent cell death. For example, a value of 40 represents 60% growth inhibition. A value of 0 means no net growth occurred over the course of the experiment. A value of -40 indicates 40% of cells at the beginning of the experiment died by the end of the experiment. A value of -100 means all cells are dead at the end of the experiment.
NCI-60 Human Tumor Cell Lines Screen was performed using the standard one-dose NCI protocol, which is described in more detail at https://dtp.cancer.gov/discovery_development/nci-60/default.htm.
Compounds with GIPRCNT values below 10 were considered active. Activity score was based on GIPRCNT using the following formula: […]
Score is 0 for GIPRCNT values of 100 or above, 50 for GIPRCNT values of 0, and 100 for GIPRCNT values of -100.

Row | Structure (SMILES) | growth
1 | Nc1ncnc2c1nc(N)n2C1OC(CO)C(O)C1O (stereo not given) | -29.8% (active)
2 | O=C(Cc1nc2ccc([N+](=O)[O-])cc2nc1CC(=O)c1ccccc1)c1ccccc1 | 71.5%
3 | O=C(c1ccc(Cl)cc1)c1ccccc1Cl | 78.2%
4 | COc1ccc(OC)c(/C=C2\CCc3ccccc3C2=O)c1 | 45.2%
5 | COc1cccc(O)c1O | 93.7%
6 | S=C1NCc2cncnc2N1 | 95.6%
7 | CC(C)=NNc1ccc([N+](=O)[O-])cc1[N+](=O)[O-] | 80.2%
8 | CCNc1nc2c(cnn2C)c(=O)[nH]1 | 99.8%
9 | COC(=O)CCCCC1=CCC2C(=O)C=C(O)C2C1 (stereo not given) | 85.2%
10 | Oc1ccccc1-c1nnco1 | 97%
11 | CCCCCC(C)(CC(=O)O)CC(=O)O | 119%
12 | N#CCc1ccc([N+](=O)[O-])cc1 | 92.7%
13 | Cc1ccc(S(=O)(=O)O)c(C)c1 | 92.4%
14 | CC(=O)OCC(=O)[C@@]1(O)CC[C@H]2[C@@H]3CC[C@@H]4C[C@H](O)CC[C@]4(C)[C@H]3C(=O)C[C@@]21C | 93.4%
15 | Nc1nc(N)c2cc(S(=O)(=O)c3cccc(C(F)(F)F)c3)ccc2n1 | 55.7%
16 | CC12CC3CC1C(C(=O)O2)C3C(=O)O (stereo not given) | 107%
17 | O=c1cc(-c2ccccc2)oc2c1ccc1ccccc12 | 50.5%
18 | COc1nc(N)nc2c1ncn2C1OC(CO)CC1O (stereo not given) | 95.3%
19 | CCCCNC1(C#N)CCN(Cc2ccccc2)CC1 | 90.4%
20 | O=C(O)CCCC(=O)O | 72.6%

Row | Structure (SMILES) | growth
21 | O=C(/C(=N/O)c1ccccc1)c1ccccc1 | 96.6%
22 | CO[C@H]1C[C@@H]2CC[C@@H](C)[C@@](O)(O2)C(=O)C(=O)N2CCCC[C@H]2C(=O)O[C@H]([C@H](C)C[C@@H]2CC[C@@H](O)[C@H](OC)C2)CC(=O)[C@H](C)C=C(C)[C@@H](O)[C@@H](OC)C(=O)[C@H](C)C[C@H](C)/C=C/C=C/C=C1C | 30.7%
23 | CC1CC(O)CC(C)(C)C1 (stereo not given) | 96.5%
24 | CC1(O)OC(COc2ccc(Cl)cc2)COC1O (stereo not given) | 105%
25 | CCOc1ccc(/C=C/C(=O)c2ccccc2)cc1 | 82.6%
26 | CCCCCCCCOC(=O)c1ccccn1 | 107%
27 | O=C(Nc1ccccc1C(=O)NCC1CC1)c1cccs1 | 71.6%
28 | CCOc1ccc(I)cc1 | 90.3%
29 | CC1CCCCN1C(=S)Nc1ccc(S(=O)(=O)N2CCCCC2)cc1 (stereo not given) | 63.1%
30 | O=[N+]([O-])c1cccc(N=Nc2ccc(O)cc2O)c1 | 47.4%
31 | COc1ccc2c(c1)CCc1c-2n[nH]c1-c1[nH]nc2c1CCc1cc(OC)ccc1-2 | 84.6%
32 | O=C(O)c1ccccc1NCc1ccco1 | 108%
33 | CCN(CC)CCCC(C)Nc1ccnc(/C=C/c2ccc(Cl)cc2)c1 (stereo not given) | -19.8% (active)
34 | C1CNC(C2=NCCN2)=N1 | 93.6%
35 | Cc1cc2nc(CC(=O)c3ccccc3)c(=O)[nH]c2cc1C | 88.5%
36 | O=[N+]([O-])c1ccc(N=Nc2ccc(O)c3ccccc23)cc1 | 10.8%
37 | O=C(O)CCC(NC(=O)OCc1ccccc1)C(=O)O (stereo not given) | 95.9%
38 | CC1CCC(C(=O)O)N1 (stereo not given) | 102%
39 | Cc1ccc(C(=O)c2ccccc2)c(C)c1 | 111%
40 | O=[N+]([O-])c1ccccc1N=Nc1ccc(O)cc1O | 112%
